This is an account of results in PubChem BioAssay.

The test system of assay [1] is XIP peptide (Xip251-270) binding. Nature of the assay: XIP fragment 251-270 binding compounds – biochemical, small-molecule microarray, fluorescence 635/667 nm, 0.1 µg/mL protein, primary screen (AID 1182). Conditions: fluorescent protein binding, 635 nm, higher = more signal, called active from +8 up or from −8 down.
The test system of a further assay is XIP peptide (Xip251-270). Nature of the assay: compounds binding XIP fragment 251-270 – biochemical, small-molecule microarray, fluorescence 635/667 nm, 0.5 µg/mL protein, primary screen (AID 1183). The note with it: fluorescence 635 nm, higher = more signal.
Assay [2] in a line: blood-stage malaria parasite viability loss – strain 3D7, DAPI fluorescence, 100 nL, primary screen (AID 1184).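 Also: parasites grown inside human red blood cells in medium with human serum.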 Conditions: P. falciparum 3D7 growth, 3 d, higher = more signal.
The target in assay [3] is Homeobox protein Hox-A13 (Mus musculus) (UniProt Q62424). In words: disruptors of Hoxa13 oligonucleotide interaction – biochemical, fluorescence polarization, labeled oligonucleotide, primary screen (AID 1185). Conditions: Hoxa13:DNA binding, 15 min, higher = more signal, called active from +8 up or from −8 down.
A short description of assay [4]: blockers of DNA damage checkpoint Chk1 activation – imaging, HeLa, hydroxyurea, phospho-Chk1 antibody, percent positive cells, primary screen (AID 1186). The note with it: hydroxyurea-induced phospho-Chk1 immunofluorescence imaging, higher = more signal.
A short description of assay [5]: blockers of DNA damage checkpoint Chk1 activation – imaging, HeLa, hydroxyurea, phospho-Chk1 nuclear intensity, primary screen (AID 1187). Conditions: hydroxyurea-induced phospho-Chk1 immunofluorescence imaging, higher = more signal.

SMILES strings stand for the structures. Calls of active or inactive are those of the source. Unless noted, no rule for the calls is given here.

Homeobox protein Hox-A13 (Mus musculus), sequence (Q62424 whole entry, looked up): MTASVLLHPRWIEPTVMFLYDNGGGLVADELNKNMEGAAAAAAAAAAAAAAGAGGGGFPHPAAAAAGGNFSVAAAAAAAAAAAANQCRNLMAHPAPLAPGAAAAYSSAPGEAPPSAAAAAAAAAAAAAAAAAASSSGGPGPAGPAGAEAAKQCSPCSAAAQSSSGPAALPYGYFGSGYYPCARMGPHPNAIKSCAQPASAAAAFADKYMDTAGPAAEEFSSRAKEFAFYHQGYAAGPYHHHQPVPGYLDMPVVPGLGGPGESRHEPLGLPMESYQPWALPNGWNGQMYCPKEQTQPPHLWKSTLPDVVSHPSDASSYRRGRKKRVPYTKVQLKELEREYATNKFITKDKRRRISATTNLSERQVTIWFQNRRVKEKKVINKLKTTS

In the case of `NC(=O)N1C(=O)C2C(C1=O)C1C=C(CCCO)C2C(c2cccs2)N1Cc1cc2c(cc1Br)OCO2` (stereo not drawn), the composite z-score in assay [1] is 0.0706 (inactive); with XIP peptide (Xip251-270), 0.231. For the same compound, the z-score in assay [2] was 0.376; in assay [3] it was -5.04 (inactive); in assay [4] it was 0.164 (inactive); in assay [5], 0.509 (inactive).

For `Cc1ccc(C(C)CC(O)C2C=CC3C(=O)N(c4ccccc4)C(=O)C3N2Nc2ccc(C(C)C)cc2)o1` (stereo not drawn), the composite z-score in assay [1] is 0.195 (inactive); with XIP peptide (Xip251-270), 0.691. Besides, the z-score is 0.0472 in assay [2], -3.2 (inactive) in assay [3], 0.527 (inactive) in assay [4] and 0.482 (inactive) in assay [5].

Take `[N-]=[N+]=Nc1ccccc1[C@@H]1OC(c2ccc(OCCCO)cc2)=N[C@]1(CCS(=O)(=O)c1ccccc1)C(=O)NCCN1CCOCC1`: the composite z-score was 0.691 (inactive) in assay [1] and 0.433 with XIP peptide (Xip251-270). Moreover, the z-score in assay [2] was -2.67; in assay [3], -3.85 (inactive); in assay [4], 0.147 (inactive); in assay [5] it was 0.222 (inactive).

Take `NC(=O)NCC#Cc1ccc2c(c1)[C@]1(C(=O)N2)[C@H](C(=O)Nc2nc3ccccc3s2)[C@H]2C(=O)O[C@H](c3ccccc3)[C@H](c3ccccc3)N2[C@@H]1c1ccc(O)cc1`: the composite z-score in assay [1] is 0.207 (inactive); in the assay on XIP peptide (Xip251-270) it was 0.6. Also, the z-score in assay [2] is -0.905; in assay [3], 0.916 (inactive); in assay [4], 0.118 (inactive); in assay [5] it was 0.194 (inactive).

Consider `COc1cc(OC)c(C(O)C2C=CC3C(=O)N(c4ccccc4)C(=O)C3N2Nc2ccc(C#N)cc2)cc1Br` (stereo not drawn), for which the composite z-score is 3.12 (inactive) in assay [1] and 0.796 with XIP peptide (Xip251-270). Moreover, the z-score in assay [2] is -0.365; in assay [3], -3.36 (inactive); in assay [4], -0.002 (inactive); in assay [5], -0.795 (inactive).

On to `C=C(CCCC)/C(=C/C[C@@H](OC(=O)c1ccncc1)c1cccc(OCCO)c1)c1cnc2ccccc2c1`, for which the composite z-score was 0.389 (inactive) in assay [1] and 0.405 in the assay with XIP peptide (Xip251-270). Besides, the z-score in assay [2] was -3.03; in assay [3], -3.72 (inactive); in assay [4] it was -0.403 (inactive); in assay [5], -0.342 (inactive).

On to `O=C1c2ccccc2[C@](Cc2ccccc2I)(C(=O)NCCN2CCOCC2)[C@H](c2ccc(CO)cc2)N1Cc1ccccc1`, for which the results for the composite z-score (in assay [1]; in the assay with XIP peptide (Xip251-270)) were 0.198 (inactive) and 0.67, respectively. For the same compound, the z-score in assay [2] is -0.74; in assay [3], -5.76 (inactive); in assay [4], -0.0525 (inactive); in assay [5], -0.321 (inactive).

For the compound `C=CC[C@]12N=C(c3ccc(OCCCO)cc3)O[C@H]1c1ccccc1N(C)C2=O`, the values for the composite z-score (in assay [1]; in the assay on XIP peptide (Xip251-270)) were 2.91 (inactive) and 0.842, respectively. Further, the z-score was -2.33 in assay [2], -4.31 (inactive) in assay [3], -0.0503 (inactive) in assay [4] and -0.394 (inactive) in assay [5].

For the compound `[N-]=[N+]=NCc1ccccc1C[C@@]1(C(N)=O)N=C(c2ccc(OCCCO)cc2)O[C@@H]1c1ccccc1CN=[N+]=[N-]`, the figures for the composite z-score (in assay [1]; in the assay on XIP peptide (Xip251-270)) were 0.145 (inactive) and 0.0228, respectively. In addition, the z-score in assay [2] is -1.91; in assay [3] it was -1.91 (inactive); in assay [4] it was -0.228 (inactive); in assay [5], -0.347 (inactive).

In the case of `COC(=O)[C@@]1(Cc2ccc(OC)cc2)[C@H]2c3cc(C(=O)N(C)C)n(Cc4nc5ccccc5[nH]4)c3C[C@H]2CN1C(=O)c1ccccc1`, the results for the composite z-score (in assay [1]; in the assay with XIP peptide (Xip251-270)) were 0.469 (inactive) and 0.599, respectively. For the same compound, the z-score is -1.17 in assay [2], -3.08 (inactive) in assay [3], 0.399 (inactive) in assay [4] and 0.0842 (inactive) in assay [5].

`CCCCN1CC=CC23O[C@@H]4C=CCOC(=O)[C@@H]4[C@H]2C(=O)N(CCCO)[C@@H]3C1=O` (stereo partly drawn): the results for the composite z-score (in assay [1]; in the assay on XIP peptide (Xip251-270)) were 0.769 (inactive) and -0.374, respectively. Moreover, the z-score is -1.81 in assay [2], -4.48 (inactive) in assay [3], -0.247 (inactive) in assay [4] and -0.169 (inactive) in assay [5].

On to `CC(C)(C)OC(=O)CC[C@]1(C(=O)NCCN2CCOCC2)N=C(c2ccc(OCCCO)cc2)O[C@H]1c1ccccc1`, for which the composite z-score was 0.471 (inactive) in assay [1] and 0.598 with XIP peptide (Xip251-270). Besides, the z-score in assay [2] was 0.207; in assay [3], -4.62 (inactive); in assay [4], -0.103 (inactive); in assay [5] it was 0.201 (inactive).

With `CCOC(=O)C[C@H]1[C@H](OC(=O)Cc2ccc3c(c2)OCO3)[C@@H](NC(=O)Cc2ccc(OC)cc2)c2cc(OCCCO)ccc2N1C(=O)c1ccccc1`, the composite z-score was 1.08 (inactive) in assay [1] and -0.0883 with XIP peptide (Xip251-270). Besides, the z-score in assay [2] was -0.382; in assay [3], -2.51 (inactive); in assay [4], -0.543 (inactive); in assay [5], -0.165 (inactive).
